Compound activity as filed in PubChem.
HCV inh – qHTS Assay for Inhibitors of Hepatitis C Virus (HCV); Potency, µM (doses to about 41.8 µM), for inactives: at the top dose activity change, negative = inhibition, hits mostly inhibitors; Huh7.5.1 HCVcc-Cre infection, luciferase reporter, 44 h; 340,000 tested, 3.4% active; AID 651820, 2012; further: on the % scale 0 is the no-effect control and ±100 the full control effect
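Cells (1,000/well) were plated 4 h before compound, then infected with HCVcc-Cre virus (~0.5 moi). After 44 h further culture, infection was read as luciferase luminescence following a 15 min substrate incubation at room temperature.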
Pf growth 96h – Primary qHTS for delayed death inhibitors of the malarial parasite plastid, 96 hour incubation. P. falciparum luciferase reporter growth, 96 h. Potency, µM (titrated, usually from 28.7 µM), for inactives: top-dose activity change, negative = inhibition, hits mostly inhibitors. 320,000 tested, 6.9% active. AID 504834, 2011; further: on the % scale 0 is the no-effect control and ±100 the full control effect
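Compounds incubated with erythrocytes infected by luciferase-expressing P. falciparum (2% hematocrit, 0.05% parasitemia final) for 96 hours, 37 C in 5% CO2. Growth inhibition scored as decreased luciferase luminescence.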
NS1 inh – qHTS Assay for Inhibitors of Influenza NS1 Protein Function; 270,000 tested, 0.4% active; Potency, µM (titrated, usually from 46.1 µM), for inactives: top-dose activity, positive = more growth; calls by dose curve; further: actives are rising curves; nearly all actives have a fitted effect of over 50% in size
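OD600 was taken as the measure of yeast growth restored by compound in an NS1-expressing S. cerevisiae strain. Cells had been washed out of glucose medium and diluted 1:100 into galactose -URA medium, pH 6.0.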
Pf growth 48h – Primary qHTS for delayed death inhibitors of the malarial parasite plastid, 48 hour incubation | P. falciparum luciferase growth in erythrocytes, 48 h | Potency, µM (top dose mostly 28.7 µM), without a hit: at the top dose activity change, negative = inhibition, actives largely listed as inhibitors | 310,000 tested, 5.9% active; further: on the % scale 0 is the no-effect control and ±100 the full control effect
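Luminescence readout; reporter = integrated firefly luciferase in P. falciparum. RBC culture at 2% hematocrit, 0.1% parasitemia final, 37 C/5% CO2; decreased signal taken as growth inhibition.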
SARS PLP yeast – qHTS of Yeast-based Assay for SARS-CoV PLP. Potency, µM (top dose mostly 32.9 µM), for inactives: at the top dose activity, positive = growth rescue, actives largely listed as activators. AID 485353, 2010. 330,000 tested, 0.19% active. S. cerevisiae expressing SARS-CoV PLpro, growth rescue; calls by dose curve; further: 0% is about no effect; nearly all actives have a fitted effect of over 55% in size
AMA1 RON2 block – qHTS for Inhibitors of AMA1-RON; Towards Development of Antimalarial Drug Lead: Primary Screen; 360,000 tested, 0.2% active; Potency, µM (series often up to 58.2 µM), inactives show top-dose activity change, negative = inhibition, usual class: inhibitors; Plasmodium falciparum AMA1 (3D7) - RON2 peptide interaction; AlphaScreen AMA1-biotinylated RON2 peptide binding;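 further: 0% = vehicle wells and -100% = peptide control; nearly all actives have a fitted effect of over 45% in size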
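AMA1 (3D7) with his tag at 25 nM final met compounds first, then biotinylated RON2 peptide at 25 nM; detection used donor plus acceptor beads, 10 µg/mL apiece, read by AlphaScreen after 30 min at room temperature.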
Active calls of the source: *; ? = inconclusive; . = no result given; [ ] = dose if it differs, or a comment. Most compounds without a hit are left out; they make up all but 12% or so of the library. Unless noted, the call rests on the fitted dose curve; in most records, active means well fitted curve in the direction sought with a large enough effect; inconclusive means small, poorly fitted or top-dose-only effect, or another doubt; inactive means no such curve, though single readings can be large; an effect the other way counts as inactive or inconclusive. Potency means the concentration at half of the fitted maximal effect.

SMILES	HCV inh	Pf growth 96h	NS1 inh	Pf growth 48h	SARS PLP yeast	AMA1 RON2 block
CCOC(=O)c1cc(C#N)c(N2CCN(C(=O)c3ccccc3)CC2)nc1C(F)(F)F	-12%	10µM*	-1%	?	2%	0%
COc1cc(/C=C2/SC(=S)N(CC(=O)O)C2=O)ccc1OC(=O)c1ccco1	16%	0%	26%	36%	1%	6%
O=C(NCCN1C(=O)S/C(=C\c2cccnc2)C1=O)c1cc(S(=O)(=O)N2CCOCC2)ccc1F	-10%	-6%	10%	-6%	0%	-5%
Cc1ccc(S(=O)(=O)Cn2nnnc2C(CC(C)C)N2CCN(C(=O)c3ccco3)CC2)cc1 (configuration not stated)	15%	1.7µM*	-16%	12µM*	6%	4%[11.6 µM]
COc1ccc(NC(=O)c2ccc(Cl)nc2)cc1S(=O)(=O)N1CCOCC1	?	12µM*	.	?	0%	-3%
CC(C)=CCC/C(C)=C/CNC(=O)C[C@H]1C[C@H](C(=O)N2CCOCC2)[C@@]2(C)c3[nH]c4cc(CCC(=O)N(C)C)ccc4c3CCN2C1=O	?	.	.	.	-3%	-7%
c1cc2c(cc1C(N1CCNCC1)N1CCNCC1)OCO2	.	.	-8%	.	.	.
CCOC(=O)N1CCN(Cc2ccc3c(c2)OCO3)CC1	-3%	?	-13%	12%	2%	-4%
CCN(CC(=O)NC(C)(C)C)C(=O)c1ccccc1SCC(=O)NC1CCCCCCC1	.	?	21%	10µM*	.	17%
Cc1nnc(SC(C)C(=O)NCC2CCCO2)n1-c1ccccc1 (configuration not stated)	9%	-12%	-3%	-17%	-12%	-25%
O=c1c2[nH]c3ccc(Br)cc3c2ncn1Cc1ccncc1	20%	37%	2%	0%	0%	0%
CCCCN(C(=O)c1cc(-c2ccc(F)cc2)nc2ccccc12)c1c(N)n(CCCC)c(=O)[nH]c1=O	?	7.4µM*	.	?	8%	8%
CCN(CC)C(=O)c1cnn(-c2ccccc2)c1NC(=O)c1ccccc1F	15%	0.93µM*	11%	-12%	-14%	-2%
CCOC(=O)c1c(C)[nH]c(C)c1S(=O)(=O)N(C)CC(=O)NCc1cccc(C)c1	11%	5.9µM*	-2%	?	3%	-5%
CC(C)Cc1cc(C(=O)N2CCN(C(c3ccccc3)c3ccccc3)CC2)no1	0%	-1%	-4%	.	-19%	-1%
CS(=O)(=O)c1ccc(S(=O)(=O)N2CCN(C(=O)C(O)c3ccccc3)CC2)cc1 (configuration not stated)	.	.	.	.	.	5%
Cc1ccc(/C=C2\SC(=S)N(CCCC(=O)N3CCOCC3)C2=O)cc1	2%	-21%	6%	13µM*	8%	-10%
C/C(=N/NC(=O)CNC(=O)c1cccnc1)c1ccc(Cl)c(Cl)c1	3%	17%	0%	4%[0.00184 µM]	1%	-10%
CCOC(=O)N1CCC(N2Cc3cccc(C(=O)NCc4ccc(OC)cc4)c3C2=O)CC1	8%[0.335 µM]	-1%	?	7.4µM*	-40%	.
CC(=O)N(CC(=O)Nc1sc(C)c(C)c1C(N)=O)Cc1ccccc1	5%	47%	3%	7%	-1%	49%
CCN1CCCC1CNC(=O)c1cc(COc2ccc(C)c(C)c2)on1 (configuration not stated)	?	13µM*	3%	-25%	0%	8%
NC(=O)COC(=O)/C=C/c1cccc(Br)c1	3%	4%	4%	32%	-1%	5%
COC(=O)C1CCN(c2cc(=O)n(-c3ccccc3Cl)c(=O)[nH]2)CC1	20%	19%	-1%	6.6µM*	5%	-6%
Cc1cc(Nc2ccc(F)cc2)nc(N)n1	-18%	9.3µM*	6%	?	-4%	0%
Cc1ccccc1-n1nc(C)c(N=O)c1N	13%	18%	.	-8%	8%	43%
